# In PubChem BioAssay:
# The source made the active and inactive calls.
# What was measured:
# [1] = tested on: PRMT1 (protein arginine N-methyltransferase 1); test: PRMT1 binders on small-molecule microarrays, primary screen, biochemical, small-molecule microarray, 635 nm fluorescence (AID 1088); conditions: small-molecule microarray binding, higher = more signal;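 also: binding of Prmt1 protein to compounds spotted on small-molecule microarray slides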
# [2] = yeast growth modulation, basal conditions, primary screen, YJM789 clinical isolate, OD600, 24 h (AID 1089);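 also: growth of clinical yeast isolate S. cerevisiae YJM 789 seeded 1000 cells per well; test concentration not given here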; conditions: S. cerevisiae YJM789 growth, higher = more signal, called active from +8 up or from −8 down
# [3] = fission yeast growth modulation, primary screen, strain 972, OD600, 24 h, no modulator (AID 1090);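 also: basal condition with compound alone and no growth modifier present; test concentration not given here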; conditions: S. pombe 972 growth, higher = more signal, called active from +8 up or from −8 down
# [4] = S. cerevisiae growth modulation with rapamycin, primary screen, strain BY4716, OD600, 96 h (AID 1091); conditions: higher = more signal, called active from +8 up or from −8 down; also: test concentration not given here
# [5] = molecular target: Torsin-1A-interacting protein 2 (Homo sapiens) (UniProt Q8NFQ8); test: LULL1 binders on small-molecule microarray, primary screen, cell lysate, human LULL1 lysate, 635/667 nm fluorescence (AID 1092); conditions: hLULL1 lysate binding, 635 nm fluorescence, higher = more signal;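 also: probe is lysate of COS7 cells overexpressing human LULL1; score merges per-feature 667 nm fluorescence with signal-to-noise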
# Chain of Torsin-1A-interacting protein 2 (Homo sapiens) (Q8NFQ8 whole entry, looked up): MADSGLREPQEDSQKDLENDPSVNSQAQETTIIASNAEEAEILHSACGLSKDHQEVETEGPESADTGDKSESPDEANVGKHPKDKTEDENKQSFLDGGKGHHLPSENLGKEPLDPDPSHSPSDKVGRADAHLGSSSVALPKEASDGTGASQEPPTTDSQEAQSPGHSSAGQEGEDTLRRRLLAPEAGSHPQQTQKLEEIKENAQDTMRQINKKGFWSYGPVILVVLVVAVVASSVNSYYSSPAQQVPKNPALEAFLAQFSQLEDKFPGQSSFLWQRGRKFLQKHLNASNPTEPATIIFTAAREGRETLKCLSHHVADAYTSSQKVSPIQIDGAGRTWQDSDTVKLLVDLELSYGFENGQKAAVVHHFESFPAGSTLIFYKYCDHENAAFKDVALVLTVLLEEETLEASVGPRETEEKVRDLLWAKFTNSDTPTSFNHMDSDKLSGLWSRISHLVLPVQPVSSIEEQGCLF
# [6] = E. coli growth modulation, two-sided OD650, primary screen, E. coli filamentation project, strain DRC41, 24 h (AID 1093); conditions: OD650, 24 h, higher = more signal, called active from +8 up or from −8 down;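 also: MC1000 strain lacking acrAB efflux and sulA so SOS filamentation is blocked; test concentration not given here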
# [7] = small-molecule microarray binders of probe aLefty2, primary screen, biochemical, biotinylated probe, 635/667 nm fluorescence (AID 1094); conditions: higher = more signal;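 also: score merges spot fluorescence near 667 nm with spot signal-to-noise ratio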
# [8] = tested on: Noggin (protein binding on small-molecule microarray); test: Noggin binders on small-molecule microarray, primary screen, biochemical, 635/667 nm fluorescence (AID 1095); conditions: 635 nm fluorescence, higher = more signal;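 also: score merges 667 nm feature fluorescence with signal to noise over triplicate slides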
# [9] = molecular target: Neurogenic locus notch homolog protein 3 (Homo sapiens) (UniProt Q9UM47); test: NOTCH3 binders on small-molecule microarray, primary screen, biochemical, 635/667 nm fluorescence (AID 1096); conditions: NOTCH3 binding, 635 nm fluorescence, higher = more signal
# Chain of Neurogenic locus notch homolog protein 3 (Homo sapiens) (Q9UM47 whole entry, looked up): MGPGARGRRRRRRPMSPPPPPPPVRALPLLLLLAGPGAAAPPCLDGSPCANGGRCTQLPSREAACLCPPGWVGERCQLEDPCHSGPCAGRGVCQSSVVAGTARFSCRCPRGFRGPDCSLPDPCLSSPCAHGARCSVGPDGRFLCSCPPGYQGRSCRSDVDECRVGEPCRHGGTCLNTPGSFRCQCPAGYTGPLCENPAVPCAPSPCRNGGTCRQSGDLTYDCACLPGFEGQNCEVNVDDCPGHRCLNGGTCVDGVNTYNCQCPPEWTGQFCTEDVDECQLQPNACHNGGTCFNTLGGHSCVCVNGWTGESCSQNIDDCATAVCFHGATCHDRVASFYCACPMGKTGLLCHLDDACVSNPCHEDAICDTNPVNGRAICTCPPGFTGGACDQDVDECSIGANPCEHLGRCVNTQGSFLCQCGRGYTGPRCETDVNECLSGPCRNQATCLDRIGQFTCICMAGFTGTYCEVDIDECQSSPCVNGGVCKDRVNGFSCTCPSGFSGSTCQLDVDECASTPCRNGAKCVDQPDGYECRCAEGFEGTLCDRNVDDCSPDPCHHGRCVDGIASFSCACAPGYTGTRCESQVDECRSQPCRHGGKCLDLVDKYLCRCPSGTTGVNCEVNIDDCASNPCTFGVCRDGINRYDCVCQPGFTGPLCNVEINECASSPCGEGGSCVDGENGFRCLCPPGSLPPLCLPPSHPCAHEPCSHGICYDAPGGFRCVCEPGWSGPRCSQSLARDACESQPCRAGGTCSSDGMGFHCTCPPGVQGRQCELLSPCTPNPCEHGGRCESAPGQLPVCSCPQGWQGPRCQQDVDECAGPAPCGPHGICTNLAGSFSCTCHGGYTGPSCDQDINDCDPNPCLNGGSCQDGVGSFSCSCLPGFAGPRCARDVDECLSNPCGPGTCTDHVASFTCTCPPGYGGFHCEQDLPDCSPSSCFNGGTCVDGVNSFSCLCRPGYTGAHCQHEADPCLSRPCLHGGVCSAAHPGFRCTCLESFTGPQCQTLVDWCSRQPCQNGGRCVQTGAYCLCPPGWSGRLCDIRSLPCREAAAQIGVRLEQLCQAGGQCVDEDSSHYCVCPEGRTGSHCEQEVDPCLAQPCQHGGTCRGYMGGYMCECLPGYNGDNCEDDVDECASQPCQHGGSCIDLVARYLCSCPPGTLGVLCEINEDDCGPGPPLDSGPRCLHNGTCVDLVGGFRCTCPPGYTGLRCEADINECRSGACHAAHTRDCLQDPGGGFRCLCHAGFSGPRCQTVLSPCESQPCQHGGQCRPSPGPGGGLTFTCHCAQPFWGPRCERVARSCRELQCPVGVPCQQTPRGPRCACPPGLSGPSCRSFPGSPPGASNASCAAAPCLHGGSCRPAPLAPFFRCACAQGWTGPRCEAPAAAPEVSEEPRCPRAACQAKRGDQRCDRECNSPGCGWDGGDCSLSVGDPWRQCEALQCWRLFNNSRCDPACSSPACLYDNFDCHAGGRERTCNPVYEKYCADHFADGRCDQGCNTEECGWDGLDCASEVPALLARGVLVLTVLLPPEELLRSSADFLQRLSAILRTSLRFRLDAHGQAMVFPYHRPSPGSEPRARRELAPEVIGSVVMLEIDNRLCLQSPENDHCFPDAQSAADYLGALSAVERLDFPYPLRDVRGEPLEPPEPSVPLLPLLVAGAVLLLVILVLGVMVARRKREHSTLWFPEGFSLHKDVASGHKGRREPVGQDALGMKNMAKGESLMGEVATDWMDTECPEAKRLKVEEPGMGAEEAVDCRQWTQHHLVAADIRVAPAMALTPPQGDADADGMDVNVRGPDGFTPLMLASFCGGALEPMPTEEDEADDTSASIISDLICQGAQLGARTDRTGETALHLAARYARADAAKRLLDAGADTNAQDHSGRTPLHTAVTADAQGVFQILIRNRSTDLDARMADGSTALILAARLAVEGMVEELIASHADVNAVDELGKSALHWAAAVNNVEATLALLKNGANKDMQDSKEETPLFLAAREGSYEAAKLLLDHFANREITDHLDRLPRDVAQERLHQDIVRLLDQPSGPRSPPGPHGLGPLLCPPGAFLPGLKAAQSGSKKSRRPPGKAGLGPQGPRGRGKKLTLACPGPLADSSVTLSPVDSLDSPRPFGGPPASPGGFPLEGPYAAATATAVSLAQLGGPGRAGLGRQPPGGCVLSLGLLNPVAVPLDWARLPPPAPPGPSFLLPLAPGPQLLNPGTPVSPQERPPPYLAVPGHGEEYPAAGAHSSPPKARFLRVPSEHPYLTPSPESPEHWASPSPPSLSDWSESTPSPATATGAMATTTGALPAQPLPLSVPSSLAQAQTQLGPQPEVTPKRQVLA
# [10] = small-molecule microarray binders of probe aEGFR, primary screen, biochemical, biotinylated probe, 635/667 nm fluorescence (AID 1097); conditions: higher = more signal;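 also: probe is a biotinylated anti-EGFR antibody binding compounds printed on slides; score combines fluorescence near 667 nm and signal to noise of each spot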
# [11] = tested on: Plasmodium falciparum Sir2 (PF13_0152, Sir2A); test: pfSir2 binders on small-molecule microarrays, primary screen, biochemical, small-molecule microarray, 635 nm fluorescence (AID 1098); conditions: small-molecule microarray binding, fluorescence 635 nm; higher = more signal;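 also: score merges spot fluorescence intensity with its signal-to-noise ratio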
# [12] = small-molecule microarray binders of probe aDKK1, primary screen, biochemical, biotinylated probe, 635/667 nm fluorescence (AID 1099); conditions: higher = more signal;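 also: score merges 667nm spot fluorescence with signal to noise across triplicate slides; reference of the scale not given here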
# [13] = small-molecule microarray binders of probe aCHRDL2, primary screen, biochemical, biotinylated probe, 635/667 nm fluorescence (AID 1100); conditions: higher = more signal
# [14] = splicing luciferase reporter signal modulators, primary screen, spliceosome inhibition project, cell-based, HEK293, splice +/- reporter (AID 1101); conditions: luminescence, 24 h, higher = more signal, called active from +8 up or from −8 down;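 also: HEK293 cells carrying a splicing-competent luciferase reporter gene; test concentration not given here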
# [15] = molecular target: Fibroblast growth factor 10 (Homo sapiens) (UniProt O15520); test: FGF10 binders on small-molecule microarrays, primary screen, biochemical, small-molecule microarray, 635 nm fluorescence (AID 1102); conditions: FGF10 binding, fluorescence 635 nm, higher = more signal
# Chain of Fibroblast growth factor 10 (Homo sapiens) (O15520 whole entry, looked up): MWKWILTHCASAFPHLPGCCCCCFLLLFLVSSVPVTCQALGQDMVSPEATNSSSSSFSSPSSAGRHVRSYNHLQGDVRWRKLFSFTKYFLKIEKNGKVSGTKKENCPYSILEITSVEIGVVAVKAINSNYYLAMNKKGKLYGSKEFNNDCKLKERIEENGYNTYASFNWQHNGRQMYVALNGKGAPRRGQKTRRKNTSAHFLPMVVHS
# [16] = tested on: glycogen synthase kinase-3 (GSK3A per assay name; protocol says GSK3B); test: GSK3 binders on small-molecule microarrays, primary screen, biochemical, small-molecule microarray, 635 nm fluorescence, GSK3A (AID 1103); conditions: small-molecule microarray binding, fluorescence 635 nm; higher = more signal; also: the record names both GSK3A and GSK3B
# [17] = molecular target: Epidermal growth factor receptor (Homo sapiens) (UniProt P00533); test: EGFR binders on small-molecule microarrays, primary screen, biochemical, small-molecule microarray, 635 nm fluorescence (AID 1104); conditions: EGFR binding, higher = more signal;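 also: score merges 667 nm emission intensity with spot signal to noise over triplicate slides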
# Chain of Epidermal growth factor receptor (Homo sapiens) (P00533 whole entry, looked up): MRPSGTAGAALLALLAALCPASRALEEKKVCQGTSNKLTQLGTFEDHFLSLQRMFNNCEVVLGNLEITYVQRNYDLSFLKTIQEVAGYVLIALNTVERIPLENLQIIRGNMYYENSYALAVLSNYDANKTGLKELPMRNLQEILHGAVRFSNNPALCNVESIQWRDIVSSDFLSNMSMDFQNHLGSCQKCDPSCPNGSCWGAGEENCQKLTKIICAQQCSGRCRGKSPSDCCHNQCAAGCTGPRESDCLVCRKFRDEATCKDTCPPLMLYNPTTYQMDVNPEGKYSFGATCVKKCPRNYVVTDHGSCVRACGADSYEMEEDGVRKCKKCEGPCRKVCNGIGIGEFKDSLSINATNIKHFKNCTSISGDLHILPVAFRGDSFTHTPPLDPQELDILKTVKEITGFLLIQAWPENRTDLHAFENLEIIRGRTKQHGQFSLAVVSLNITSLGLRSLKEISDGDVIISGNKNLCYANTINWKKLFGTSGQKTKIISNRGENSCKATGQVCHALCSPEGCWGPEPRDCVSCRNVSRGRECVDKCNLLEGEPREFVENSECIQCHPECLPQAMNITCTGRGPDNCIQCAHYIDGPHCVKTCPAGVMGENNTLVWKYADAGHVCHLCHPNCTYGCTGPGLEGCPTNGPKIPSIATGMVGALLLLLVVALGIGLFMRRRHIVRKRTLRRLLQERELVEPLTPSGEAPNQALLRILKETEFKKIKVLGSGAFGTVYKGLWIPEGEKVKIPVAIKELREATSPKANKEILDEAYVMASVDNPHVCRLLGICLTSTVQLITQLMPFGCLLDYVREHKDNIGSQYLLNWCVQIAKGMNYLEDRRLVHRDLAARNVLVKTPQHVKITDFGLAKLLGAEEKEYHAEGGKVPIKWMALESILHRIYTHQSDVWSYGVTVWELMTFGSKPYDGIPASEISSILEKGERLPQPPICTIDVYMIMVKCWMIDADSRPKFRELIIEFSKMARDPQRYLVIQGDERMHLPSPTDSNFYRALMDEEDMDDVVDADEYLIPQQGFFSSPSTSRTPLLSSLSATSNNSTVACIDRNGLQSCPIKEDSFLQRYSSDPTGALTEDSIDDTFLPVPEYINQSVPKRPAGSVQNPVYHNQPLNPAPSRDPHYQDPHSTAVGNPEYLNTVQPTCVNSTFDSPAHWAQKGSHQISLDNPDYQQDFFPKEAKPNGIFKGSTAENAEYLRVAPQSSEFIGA
# [18] = molecular target: Follistatin-related protein 3 (Homo sapiens) (UniProt O95633); test: FSTL3 binders on small-molecule microarrays, primary screen, biochemical, small-molecule microarray, 635 nm fluorescence (AID 1105); conditions: FSTL3 binding, higher = more signal;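 also: score merges emission near 667 nm and signal to noise per printed spot across three slides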
# Chain of Follistatin-related protein 3 (Homo sapiens) (O95633 whole entry, looked up): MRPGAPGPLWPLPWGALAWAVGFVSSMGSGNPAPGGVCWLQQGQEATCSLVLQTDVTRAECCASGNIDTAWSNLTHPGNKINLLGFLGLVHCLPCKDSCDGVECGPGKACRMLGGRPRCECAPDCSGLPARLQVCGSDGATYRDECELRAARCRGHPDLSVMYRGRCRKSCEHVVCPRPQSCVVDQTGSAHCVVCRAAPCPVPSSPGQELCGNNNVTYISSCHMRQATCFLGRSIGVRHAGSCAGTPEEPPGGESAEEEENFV
# [19] = molecular target: Dickkopf-related protein 1 (Homo sapiens) (UniProt O94907); test: DKK1 binders on small-molecule microarrays, primary screen, biochemical, small-molecule microarray, 635 nm fluorescence scan (AID 1106); conditions: DKK1 binding, higher = more signal;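 also: score merges emission near 667 nm with signal to noise over three replicate slides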
# Chain of Dickkopf-related protein 1 (Homo sapiens) (O94907 whole entry, looked up): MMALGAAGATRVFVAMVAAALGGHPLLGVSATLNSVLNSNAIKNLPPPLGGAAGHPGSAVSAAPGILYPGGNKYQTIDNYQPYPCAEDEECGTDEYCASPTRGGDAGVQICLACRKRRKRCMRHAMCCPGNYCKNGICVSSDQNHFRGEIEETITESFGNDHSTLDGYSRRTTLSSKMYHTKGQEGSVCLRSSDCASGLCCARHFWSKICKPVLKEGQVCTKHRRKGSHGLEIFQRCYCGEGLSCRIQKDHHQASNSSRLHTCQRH
# [20] = tested on: Inhibin beta A chain (activin A); test: INHBA (activin A) binders on microarrays, primary screen, biochemical, small-molecule microarray, 635 nm fluorescence scan (AID 1107); conditions: small-molecule microarray binding, higher = more signal;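 also: mouse activin A protein probed at 4.33 µg/mL on printed slides; score merges bound-protein fluorescence near 667 nm with spot signal-to-noise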
Structure (SMILES),composite z-score [1],z-score [2],z-score [3],z-score [4],composite z-score [5],z-score [6],composite z-score [7],composite z-score [8],composite z-score [9],composite z-score [10],composite z-score [11],composite z-score [12],composite z-score [13],z-score [14],composite z-score [15],composite z-score [16],composite z-score [17],composite z-score [18],composite z-score [19],composite z-score [20]
Cc1ccc([C@H]2[C@H](C(=O)O)[C@H](Sc3ccccc3)[C@@H](C(C)C)N2S(=O)(=O)c2ccc(C)cc2)cc1,1.03,-0.611 (inactive),-0.0319 (inactive),-0.993 (inactive),3.03,-1.69 (inactive),0.179,0.0176,1.13,-0.0679,0.587,-0.403,0.355,0.27 (inactive),0.95,1.22,0.151,0.905,0.168,0.417
COC(=O)C[C@@H]1C[C@H](C)[C@]2(O1)C(=O)N(Cc1ccccc1)c1ccc(NC(C)=O)cc12,-0.509,0.498 (inactive),-1.1 (inactive),0.134 (inactive),0.053,0.827 (inactive),-0.166,0.571,0.107,-0.111,0.0968,-0.148,-0.448,0.247 (inactive),0.603,0.141,0.324,0.389,0.355,0.4
[N-]=[N+]=NCc1ccccc1[C@@H]1OC(c2ccc(OCCCO)cc2)=N[C@]1(Cc1ccccc1)C(=O)N1CCCCC1,1.15,-0.202 (inactive),-1.09 (inactive),1.66 (inactive),2.74,1.47 (inactive),0.332,1.46,1.07,0.193,1.36,0.792,0.63,-0.276 (inactive),1.32,1.18,-0.167,0.584,0.118,0.407
COC(=O)C[C@H]1O[C@]2(C(=O)N(Cc3ccccc3)c3ccc(NC(C)=O)cc32)[C@@H](C)[C@@H]1[Si](C)(C)c1ccc(OC)cc1,0.994,0.747 (inactive),0.19 (inactive),2.53 (inactive),1.56,0.0208 (inactive),-0.082,1.09,1.14,-0.108,0.407,-0.097,-0.362,-0.703 (inactive),0.802,0.985,0.474,0.719,0.599,0.25
CCOC(=O)C1=CCC(c2ccc([N+](=O)[O-])cc2)N(S(=O)(=O)c2ccc(C)cc2)C1 (stereo not given),-0.394,1.33 (inactive),2.26 (inactive),4.61 (inactive),1.28,0.638 (inactive),0.0478,-0.281,0.422,0.0296,0.376,0.616,0.983,-0.22 (inactive),-0.0502,0.0526,-0.356,0.171,-0.421,1.32
CC(C)(C)OC(=O)CC[C@@]1(C(=O)O)N=C(c2ccc(OCCCO)cc2)O[C@@H]1c1ccccc1N=[N+]=[N-],1.15,0.949 (inactive),0.419 (inactive),-0.286 (inactive),2.15,0.484 (inactive),0.553,-0.569,0.104,0.325,1.67,1.16,1.36,-0.66 (inactive),0.991,0.357,-0.288,-0.153,-0.169,1.33
O=C1OCCC/C=C\[C@H]2OC34C=CCN(Cn5nnc6ccccc65)C(=O)[C@H]3N(CCCCCO)C(=O)[C@@H]4C12 (stereo not given in full),-1.29,-0.401 (inactive),-0.745 (inactive),-1.83 (inactive),1.04,0.498 (inactive),-0.114,-0.808,-0.0037,-0.174,0.957,-0.118,0.584,-0.586 (inactive),-1.08,-1.7,-0.97,-0.751,-1.45,0.702
Cc1ccc([C@H]2C(C(=O)O)=C[C@@H](C)N2S(=O)(=O)c2ccc(C)cc2)cc1,0.896,-0.495 (inactive),-0.812 (inactive),-0.422 (inactive),3.71,-0.291 (inactive),0.0754,-0.24,-0.546,-0.165,1.23,0.353,0.841,0.709 (inactive),-0.564,-0.107,-0.19,-0.525,-1.13,1.02
N#Cc1ccc(NN2C(C(O)c3ccc([N+](=O)[O-])cc3)C=CC3C(=O)N(c4ccccc4)C(=O)C32)cc1 (stereo not given),0.698,-0.0094 (inactive),1.2 (inactive),1.39 (inactive),3.29,-1.75 (inactive),0.0478,-0.299,1.06,0.0478,1.29,0.829,1.08,2.23 (inactive),0.626,0.751,0.0159,0.422,-0.392,0.787
CCOC(=O)C[C@H]1[C@H](OC(=O)c2ccc(-c3ccccc3)cc2)[C@@H](NC(=O)Cc2ccc(OC)cc2)c2cc(OCCCO)ccc2N1C(=O)c1ccc2ccccc2n1,0.532,-0.914 (inactive),0.56 (inactive),0.0126 (inactive),1.73,-0.733 (inactive),-0.0561,0.587,0.317,0.223,0.042,0.593,0.294,-1.05 (inactive),0.181,0.267,-0.127,0.367,0.0289,0.827
C=C(COC)C(=O)CC[C@@H](OC(=O)c1cccnc1)c1ccc(CO)o1,1.35,0.692 (inactive),-0.0164 (inactive),-0.336 (inactive),0.991,0.255 (inactive),-0.21,0.817,0.574,-0.137,0.691,-0.2,-0.237,1.86 (inactive),0.0396,0.457,0.182,0.916,0.611,1.58
CCOC(=O)C[C@H]1[C@H](OC(=O)c2ccc(-c3ccccc3)cc2)[C@@H](NC(=O)c2ccc3ccccc3c2)c2cc(OCCCO)ccc2N1C(=O)Cc1ccc(OC)cc1,0.265,-1.32 (inactive),0.636 (inactive),-0.115 (inactive),0.948,0.0672 (inactive),-0.124,-0.205,-0.209,-0.128,-0.517,-0.0669,-0.269,-0.334 (inactive),-0.383,0.247,-0.245,0.368,-0.416,0.487
